Screening results as filed in PubChem.
A selection: hits, their analogues and other compounds. The true share with any hit is near 32%.
CYP2C19 inhib = human CYP2C19 inhibition | P33261 | CYP2C19 Supersomes, luciferin-H EGE luminescence, 30 min | inhibition, % at 5 µM | actives 21% (n = 96,000);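 active means CYP2C19 inhibition above a set limit at 5 µM in the primary screen, cut at about 50% in these data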
Target sequence (P33261 whole entry, looked up): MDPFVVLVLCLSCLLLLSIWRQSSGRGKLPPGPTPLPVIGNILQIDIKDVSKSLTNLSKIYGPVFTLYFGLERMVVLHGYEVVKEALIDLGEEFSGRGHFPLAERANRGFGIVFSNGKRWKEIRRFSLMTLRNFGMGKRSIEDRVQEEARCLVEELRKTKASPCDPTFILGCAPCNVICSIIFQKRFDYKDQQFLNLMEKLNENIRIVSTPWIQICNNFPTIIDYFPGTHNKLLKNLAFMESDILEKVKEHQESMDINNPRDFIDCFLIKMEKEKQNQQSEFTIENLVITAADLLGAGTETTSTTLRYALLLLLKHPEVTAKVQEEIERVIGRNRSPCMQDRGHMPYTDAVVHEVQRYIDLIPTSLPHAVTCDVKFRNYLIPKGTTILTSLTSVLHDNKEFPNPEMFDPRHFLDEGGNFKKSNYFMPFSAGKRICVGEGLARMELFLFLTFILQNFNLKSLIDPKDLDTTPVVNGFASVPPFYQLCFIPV
CYP2C9 inhib = human CYP2C9 inhibition. inhibition, % at 5 µM. actives 20% (n = 96,000). P11712. CYP2C9 Supersomes, luciferin-H conversion, luminescence;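 active means blocking of liver enzyme CYP2C9 beyond about 50% at 5 µM, limit read from the data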
PostGolgi yeast = growth inhibition of a yeast mutant, post-Golgi transport screen; actives 0.9% (n = 98,000); AID 739; post-Golgi transport phenotypic cell assay; inhibition, % at 10 µM;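 further: yeast cells grown in 1536-well plates; yeast grown about 18 h at 30C before absorbance read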
CYP2C19 act = cytochrome P450 2C19 (human) activation; AID 1025; activation factor at 5 µM; P33261; 96,000 tested, under 10 active; recombinant CYP2C19, luciferin-H EGE luminescence; hits give high values; 0 = fully inhibited enzyme, 1 = untreated enzyme;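 active means activation factor of at least 2 at 5 µM in the primary screen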
PostGolgi ctrl = inhibits growth of the yeast control strain. efflux-deficient yeast background strain, growth absorbance A615, 16 h. inhibition, % at 10 µM. actives 5% (n = 98,000). AID 738
CYP2C9 activ = increases human cytochrome P450 2C9 activity; P11712; recombinant CYP2C9, luciferin-H conversion, luminescence; hits give high values; factor 1 = untreated enzyme, 0 = blocked; activation factor at 5 µM; actives 1.4% (n = 96,000); AID 1024;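 active means activation factor of 2 or more for CYP2C9 at a 5 µM dose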
Each line names hits and unclear results; the compound was inactive in the other large screens. Unless noted, no stated cut-off is given here; in the data, active means inhibition above about 30%; inactive means the rest.

O=C(O)c1n[nH]c2c1CCCC2	CYP2C9 activ 2.1
CCCc1c(O)c2ccccc2n(-c2ccccc2)c1=O	none
CC(=O)c1ccc(N2CCCCCC2)c(F)c1	none
COc1cccc(C(=O)NCCC2=CCCCC2)c1	CYP2C19 inhib 93
CCOC(=O)C1=C(c2ccccc2)N=c2s/c(=C\c3cccc(O)c3)c(=O)n2C1c1cccs1 (centres undefined)	none (no result: CYP2C19 inhib, CYP2C9 inhib, CYP2C19 act, CYP2C9 activ)
O=C(N/N=C/c1ccc2c(c1)OCO2)c1ccccn1	none
CSc1nnc2c3ccccc3n(Cc3ccccc3)c2n1	none
COc1ccc(-n2c(SCC(=O)NNC(=O)c3ccccc3C)nnc2-c2ccncc2)cc1	none
Cc1ccc(Cl)cc1N1CCN(C(=O)c2ccc(CN3CCOCC3)cc2)CC1	CYP2C19 inhib 60, CYP2C9 inhib 67
COc1ccc(OC)c(CCNC(=O)C2CCN(c3nnc(-n4cccc4)s3)CC2)c1	CYP2C19 inhib 92.7, CYP2C9 inhib 65.4
O=C(C1CC1)N1CCc2cc(Br)cc(S(=O)(=O)N3CCCCCC3)c21	CYP2C19 inhib 90, PostGolgi ctrl 41
COc1ccc(C(=O)CN2C(=O)NC(C)(c3ccccc3)C2=O)cc1OC (centres undefined)	none
O=C(NCCCc1ccccc1)c1ccncc1	CYP2C19 inhib 98, CYP2C9 inhib 93
COCC(C)NC(=O)c1cc(-c2cccc(OC)c2)on1 (centres undefined)	none
Cc1nn(-c2ccccc2)c(Cl)c1C1C(C#N)=C(N)OC2=C1C(=O)CCC2 (centres undefined)	CYP2C19 inhib 90.9, CYP2C9 inhib 76.0
NC(=O)C1CCN(CCC(=O)Nc2cccc(Cl)c2)CC1	none
CS(=O)(=O)N1CC(C(=O)NC2CC2)Oc2ccc(Cl)cc21 (centres undefined)	none
COC(=O)COc1ccc(S(=O)(=O)NCCC2=CCCCC2)cc1Cl	CYP2C19 inhib 97
O=S(=O)(Nc1ccc(Oc2ncccn2)c(Cl)c1)c1ccc(Cl)cc1	CYP2C19 inhib 99, CYP2C9 inhib 99
COC(=O)c1c(C(=O)OC)c2oc3ccccc3n2c1Cl	none
O=C(NC1CC1)c1ccc(CS(=O)(=O)c2c(Cl)cccc2Cl)o1	none
CC(C)(C)n1nc2c(c1NC(=O)c1ccc(S(=O)(=O)N3CCCCC3)cc1)CS(=O)C2 (centres undefined)	none
COc1cc(OC)cc(C(=O)N/N=C/c2ccc(OC)c(COc3ccc4ccccc4c3)c2)c1	none
O=C(CN1CCN(S(=O)(=O)c2ccccc2)CC1)Nc1ccc2c(c1)OCO2	none
Cc1nnc(SCC(=O)NC2CCCCC2)n(N)c1=O	none
COc1cc(NS(=O)(=O)c2ccc(C)cc2C)cc(OC)c1OC	CYP2C9 inhib 67.0
O=C(CSc1nnnn1-c1ccccc1)Nc1nsc(-c2ccc(Cl)cc2)n1	CYP2C19 inhib 74.9, CYP2C9 activ 2.8
CCOc1ccc(/C=N/NC(=O)c2ccc(Cn3cc([N+](=O)[O-])cn3)o2)cc1	CYP2C9 inhib 59
COc1cc(S(=O)(=O)N2CCCCCC2)ccc1Cl	CYP2C19 inhib 98, CYP2C9 activ 2.4
CCOC(=O)Nc1nnc(-c2ccc(OC)c(OC)c2)s1	none
COCCCNC(=O)Cc1ccccc1OC	none
O=C(CN1C(=O)c2ccccc2C1=O)N1CCN(c2nnc(-c3ccccc3)c3ccccc23)CC1	none
O=C(Nc1cccc(-c2csc(-c3ccccc3)n2)c1)c1cccs1	CYP2C19 inhib 51, CYP2C9 inhib 91
Cc1c(C(=O)Nn2cnnc2)oc2ccccc12	CYP2C19 inhib 74
CCCC1C(C(=O)OCC)=C(C)NC(C)=C1C(=O)OCC	CYP2C19 inhib 94, CYP2C9 inhib 68
CC(C)(C)NC(=O)COC(=O)c1cc(S(=O)(=O)N2CCCCC2)ccc1N1CCOCC1	CYP2C19 inhib 66, CYP2C9 inhib 82
CCOC(=O)c1[nH]c2ccccc2c1N=CN(CC)CC	none
Cc1ccc(S(=O)(=O)N2CCN(c3nc4ccccc4nc3-n3nc(C)cc3C)CC2)cc1	none
O=c1[nH]c2ccccc2n1C1CCCCC1	none
CC1Cc2ccccc2N1C(=O)CN1C(=O)C(=O)N(Cc2ccccc2)C1=O (centres undefined)	none
O=c1cc(N2CCN(Cc3ccccc3)CC2)[nH]c(=O)n1-c1ccc(Br)cc1	none
Cc1cc(=O)oc2ccc(OCC(=O)NCc3ccco3)cc12	none
Cc1cc(C)n2[nH]c(=O)c(N=Nc3cccc(Cl)c3)c2n1	PostGolgi ctrl 39
O=C(Nc1cccc(C(F)(F)F)c1)C1C2CC3OC(=O)C1C3C2 (centres undefined)	none
CCOC(=O)c1cnc(SCC(=O)Nc2cc(OC)cc(OC)c2)nc1N	none
O=C(Cn1nnc(-c2ccccc2NC(=O)c2cccs2)n1)Nc1ccccc1	CYP2C9 inhib 76.4
O=C(Cc1ccc(Br)cc1)N1CCN(c2ccccc2)CC1	CYP2C19 inhib 99, CYP2C9 inhib 88
c1ccc2sc(N3CN(CCN4CCOCC4)CN(c4nc5ccccc5s4)C3)nc2c1	none
Cc1ccc2[nH]c(=O)c(CN(Cc3cccs3)Cc3nnnn3CC3CCCO3)cc2c1 (centres undefined)	none
COC(=O)COc1ccc(S(=O)(=O)Nc2ccc3c(c2)OCO3)cc1	CYP2C19 inhib 99.2, CYP2C9 inhib 92.8
CC(c1ccco1)N(C(=O)c1cccs1)c1ccccn1 (centres undefined)	PostGolgi ctrl 41.4
COc1cccc(C(c2sc3nc(C)nn3c2O)N2CCc3ccccc3C2)c1 (centres undefined)	CYP2C19 inhib 78, CYP2C9 inhib 53
Nc1cc(=O)[nH]c(SCc2nc3ccccc3n2Cc2ccccc2)n1	CYP2C9 inhib 82 (no result: PostGolgi yeast, PostGolgi ctrl)
Cc1cc(C)nc(Sc2nc(Cl)nc(N(c3ccccc3)c3ccccc3)n2)n1	CYP2C19 inhib 66.8, CYP2C9 inhib 51.6
Cn1c(COc2ccccc2)nnc1SCc1cc(=O)[nH]c2ccccc12	CYP2C19 inhib 72, CYP2C9 inhib 77
O=C(NCCc1c[nH]c2ccccc12)c1ccc(-n2cnnn2)cc1	CYP2C19 inhib 53, CYP2C9 activ 3.1
Cc1sc(NC(=O)c2ccco2)nc1-c1ccccc1	CYP2C19 inhib 55.0, CYP2C9 inhib 81.0
Cn1nnc(NCc2cc(Br)ccc2OCc2cccs2)n1	none
CN1CCN(CC(=O)N(Cc2c(C#N)c3ccccc3n2C)c2ccccc2)CC1	PostGolgi ctrl 34
CCCCNC(=O)c1cc(-c2ccc(OC)c(OC)c2)on1	none
COc1ccc(-c2cc(C(F)(F)F)n3nc(C(=O)NCc4ccco4)cc3n2)cc1OC	CYP2C19 inhib 75.9, CYP2C9 inhib 69.4
CC1(C)CC(=O)C2(CC3=C(CC(C)(C)CC3=O)O2)C(=O)C1	none
O=c1[nH]c2cc3c(cc2cc1C(c1nnnn1Cc1ccccc1)N1CCCCCC1)OCCO3 (centres undefined)	none
CC(=O)Nc1ccc(S(=O)(=O)N(C)CC(=O)NC2=NCCS2)cc1	none
C=CCn1c(-c2cc(Cl)ccc2OC)n[nH]c1=S	CYP2C19 inhib 82.2, CYP2C9 inhib 50.2
CCOc1cccc(NC(=O)C(Cc2cccs2)c2nn[nH]n2)c1 (centres undefined)	none
